Source: PubChem BioAssay (NCI)
The panel holds about 83,000 compounds, 20% with a hit somewhere; the sample as a whole holds those more often.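 How to read the values: 0–100, growth inhibition (40 = 60% inhibited); 0, no net growth; -100 to 0, cell death (-40 = 40% of starting cells died; -100 = all dead).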 Values without a mark were called inactive. Activity calls are given as the source filed them. Rule for the calls: active = growth percent below 10; inactive = the rest.

Columns and labels:
Assay in all cases: NCI-60 one-dose screen, 48 h (100 = growth as untreated, 0 = no growth, -100 = all killed)
[1] = system: EKVX NSCLC; details: 10 µM unless noted
[2] = system: SN12C renal; details: 10 µM unless noted
[3] = system: UO-31 renal; details: 10 µM unless noted
[4] = system: TK-10 renal; details: 10 µM unless noted
[5] = system: ACHN renal; details: 10 µM unless noted
[6] = system: CAKI-1 renal; details: 10 µM
[7] = system: CCRF-CEM leukemia; details: 10 µM unless noted
[8] = system: MOLT-4 leukemia; details: 10 µM unless noted
[9] = system: A498 renal; details: 10 µM unless noted

Structure (SMILES)	growth [1]	growth [2]	growth [3]	growth [4]	growth [5]	growth [6]	growth [7]	growth [8]	growth [9]
Cc1nc(-c2cc3ccccc3c(N3CCN(C)CC3)n2)cs1	96.3%	90%	67%	98.2%	94%	72.1%	103%	98%	
Cc1cn(-c2cc(NC(=O)c3cncc(C#Cc4cnc5ccc(OCCCS(C)(=O)=O)nn45)c3)cc(C(F)(F)F)c2)cn1	16%	16.7%	38.3%	33.8%	56.2%	37.4%	6.72% (active)	9.79% (active)	
Cc1cn(-c2cc(NC(=O)c3cncc(C#Cc4cnc5ccc(O[C@@H]6CCOC6)nn45)c3)cc(C(F)(F)F)c2)cn1	-9.97% (active)	-8.41% (active)	-13.3% (active)	-19.2% (active)	-93.6% (active)	1.07% (active)	0.641% (active)	2.18% (active)	
CS(=O)(=O)c1ccc2c(c1)c1c(n2Cc2ccc(Cl)cc2)CCCC1	71.2%	73.6%	55.1%	89.3%	66.8%	54.4%		64.3%	74.3%
CC1(C)CC[C@]2(C(=O)O)CC[C@]3(C)C(=CCC4[C@@]5(C)C[C@@H](O)[C@@H]6OC(c7cccc([N+](=O)[O-])c7)OC[C@@]6(C)C5CC[C@]43C)C2C1 (stereo not given in full)	57.6%	62%	59.9%	71.9%	39.4%	79.7%	44.4%	48.2%	
COc1ccc(CN2C(=O)/C(=C/c3nc(CO)cs3)SC2=S)cc1	100%	93%	67%	65.6%	99.6%	77%	61.1%	76.7%	
C=CCn1c(SCC(=O)c2ccc(OC)cc2)nnc1-c1ccc(OC)cc1	96.4%	97.6%	92.1%	105%	104%	88.3%	107%	96.1%	
O=C1Nc2cc(OC(F)(F)F)ccc2Oc2ccc(-c3ccnc(N4CCNCC4)c3)cc21	41.2%	-26.9% (active)	1.72% (active)	27.8%	2.57% (active)	-36.1% (active)	-6.19% (active)	-0.166% (active)	
Fc1ccccc1/C=C(/C1=NCCN1)n1cnc2ccccc21	95%	97.4%	85.3%	99.4%	97%	84.1%	108%	106%	
C(=C(\C1=NCCN1)n1cnc2ccccc21)/c1cccc2ccccc12	87.2%	85.4%	62.2%	90.9%	87.2%	68.7%	91.1%	93.2%	
c1ccc(-c2n(Cc3ccc4ccccc4c3)c3c4ccccc4c4ccccc4c3[n+]2Cc2ccc3ccccc3c2)cc1	-90.2% (active)	-83.7% (active)	-88% (active)	-76.6% (active)	-93.3% (active)	-92.5% (active)	-18.9% (active)	-56% (active)	
CC(C)(C)n1nnnc1C(Nc1nccs1)c1cc2cccc3ccc4cccc1c4c32 (stereo not given)	91%	98.5%	84.9%	99%	97.4%	51.1%	98.7%	96.6%	
CC1CCc2c(sc3nc(SCC(=O)N/N=C/c4ccc(Cl)cc4)n(-c4ccccc4)c(=O)c23)C1 (stereo not given)	103%	95.6%	94.2%	114%	81.1%	75.1%	109%	110%	
Nc1nc(-c2cccc([N+](=O)[O-])c2)c(N=Nc2ccccc2Cl)s1	79.6%	73.7%	63.8%	85.7%	63.2%	28.8%	66.8%	68.7%	
CC(=O)Nc1nc2c(s1)C1=CC[C@H]3[C@@H]4CC[C@H](C(C)=O)[C@@]4(C)CC[C@@H]3[C@@]1(C)CC2	68.7%	86.4%	65.4%	124%	77.6%	80.3%		1.44% (active)	74.5%
CC(=O)Oc1ccc(CCN2C(=O)CSC2=S)cc1	97.3%	69%	76.8%	57.9%	93.6%	81.6%	57.9%	88.2%	
CN1CCN(Cc2ccc(NC(=O)c3cncc(C#Cc4cnc5ccc(NC6CCOCC6)nn45)c3)cc2C(F)(F)F)CC1	-4.66% (active)	1.01% (active)	-43.7% (active)	-11.7% (active)	-95.5% (active)	-46.9% (active)	3.15% (active)	5.18% (active)	
COc1cc(O)c2c(c1)/C=C/C[C@H](O)[C@H](O)C(=O)/C=C\C[C@H](C)OC2=O	44.2%	7.02% (active)	13.1%	34.7%	6.98% (active)	13.6%	8.51% (active)	5.34% (active)	
CCOC(=O)C1=C(C)N=C2Sc3ccccc3N2C1c1ccccc1 (stereo not given)	67.6%	93.4%	64.7%	110%	88%	65.6%	86.2%	87.2%	
Cc1cc(O)c(=O)cc2c1C[C@H]1CC(C)(C)/C=C/C[C@]3(C)Oc4cc(=O)c(O)cc(C)c4C[C@H]3C[C@H](O)[C@@]1(C)O2	3.91% (active)	6.41% (active)	-15.8% (active)	-1.4% (active)	-3.47% (active)		4.82% (active)	2.51% (active)	-7.88% (active)
CCCCCCNC(=O)Oc1ccc(/C(=C(/C)c2ccccc2)c2ccc(OCCN(C)C)cc2)cc1	72.2%	63.6%	53.9%	83%		50.9%	67.9%	34.7%	76.5%
C=C(C)C(=O)O[C@H]1C[C@@]2(C)OC(=CC2=O)[C@H](C)[C@H](O)[C@H]2OC(=O)C(=C)[C@@H]21	73.6%	73.9%	53.9%		31.9%		7.85% (active)	76.6%	131%
CCc1ccc(NC(=O)N[C@@H](Cc2cccc(F)c2)C(=O)N[C@@H]2C(=O)N3CCC[C@H]3C(=O)N3CCCC[C@H]3C(=O)N[C@@H](C)C(=O)N3C[C@H](C)C[C@H]3C(=O)O[C@H]2C)c(F)c1	31.1%	21%	26.3%	50.3%	27.4%	17.8%		32%	
Oc1ccc(CSc2nnc(-c3cnccn3)o2)c2cccnc12	19.3%	7.45% (active)	6.71% (active)	35.3%	0.457% (active)	2.13% (active)	18.1%	16.9%	
CS(=O)c1nccc(-c2c(-c3ccc(F)c(OCCc4ccccc4)c3)nc3sccn23)n1 (stereo not given)	99.9%	93.7%	52.7%	105%		84.8%			92.6%
COc1ccc(-c2nc3cc(Cl)c(Cl)cc3n2CC(=O)N=Nc2c(O)[nH]c3ccc(Br)cc23)cc1	4.81% (active)	-20.1% (active)	-34.9% (active)	6.26% (active)	-83% (active)	-76.8% (active)	39%	36.4%	
Nc1nc(-c2cccc([N+](=O)[O-])c2)c(N=Nc2cccc(Cl)c2)s1	41.9%	53.2%	33.5%	71.7%	48.6%	23.2%	36%	26.5%	
COc1cc(/C=N/Nc2ccnc3cc(Cl)ccc23)cc(OC)c1O	-71.8% (active)	-64.7% (active)	-96.4% (active)	-69.6% (active)		-93% (active)	9.72% (active)	-13% (active)	99.5%
